# Screening data from PubChem BioAssay.
# D1 PAM: enhances dopamine response at the human D1 receptor | P21728 | HEK293 TREx D1 cells, calcium flux, dopamine EC20 potentiation | potentiation, % at 10 µM | hit rate 0.036% among 360,000 | AID 504651; in the data active = potentiation above about 30%; also: 0% is about no effect
# DRD3 antagonist: blocks the human D3 dopamine receptor; P35462; D3R cells, DiscoveRx beta-arrestin luminescence, antagonist mode; active compounds read low; max response, negative = inhibition, %; hit rate 2.5% among 360,000; AID 652054; in the data active = max response below about -50%; inconclusive = no clear call, values can overlap the other calls; also: % is scaled to controls: 0 for no effect and ±100 for the full control effect
# Target sequence (P35462 whole entry, looked up): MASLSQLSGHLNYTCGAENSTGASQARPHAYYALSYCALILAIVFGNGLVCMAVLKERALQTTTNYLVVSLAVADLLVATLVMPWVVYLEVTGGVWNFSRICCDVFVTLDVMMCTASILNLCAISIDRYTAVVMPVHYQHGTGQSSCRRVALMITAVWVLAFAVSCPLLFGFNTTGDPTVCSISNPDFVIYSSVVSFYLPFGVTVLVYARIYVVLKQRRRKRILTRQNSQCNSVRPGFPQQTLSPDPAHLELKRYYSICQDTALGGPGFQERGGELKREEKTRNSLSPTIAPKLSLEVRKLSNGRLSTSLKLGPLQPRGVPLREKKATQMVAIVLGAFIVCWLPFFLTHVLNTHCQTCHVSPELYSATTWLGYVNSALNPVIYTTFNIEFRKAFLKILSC
#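 Cells expressing the human receptor were seeded at 1500 cells/well, incubated overnight at 37 degrees C in 5% CO2, then exposed to library compounds with dopamine controls for 90 minutes at 37 degrees C before luminescent detection.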
# D3 ag: D3 dopamine receptor (human) agonism | max activation, % | AID 652048 | D3R DiscoveRx beta-arrestin cells, luminescence, 90 min | hit rate 0.58% among 410,000 | P35462; in the data active = max activation above about 30%; also: 0% is about no effect
#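 Agonist mode: compounds and dopamine controls were applied to plated cells for 90 min at 37 degrees C after an overnight attachment at 1500 cells/well. Luminescent read-out followed 30 - 60 minutes at room temperature with DiscoveRx detection reagent.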
# D1 antag: blocks dopamine activation of the human D1 receptor; HEK293 TREx D1 cells, calcium flux, dopamine EC80; active compounds read low; hit rate 3.2% among 360,000; P21728; activity change, negative = inhibition, % at 10 µM; in the data active = activity change below about -30%; also: % is scaled to controls: 0 for no effect and ±100 for the full control effect
#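 Compound effects on dopamine-evoked calcium signalling were measured in tetracycline-induced HEK293 Trex D1 cells. Dopamine at EC80 followed a 180 s compound pre-read, and fluorescence was tracked kinetically for 180 s more.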
# D1 agonist: human D1 receptor agonism; P21728; HEK293 T-REx D1 cells, calcium flux, agonist mode; activation, % at 2 µM; hit rate 1% among 360,000; AID 504660; in the data active = activation above about 30%; also: 0% is about no effect
#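 Inducible HEK293 T-REx D1 cells, force-coupled to calcium signalling, were plated at 4000 cells/well with tetracycline and held overnight at 30 C. After no-wash calcium dye loading, compound-evoked calcium rise over 180 s flagged agonists.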
# The depositor's hits bear a star; ? = inconclusive; · = no result shown; ! = not active in a repeat. Only some compounds are listed: those with a hit (about 6.1% of all), similar ones and a draw of the others.
SMILES,D1 PAM,DRD3 antagonist,D3 ag,D1 antag,D1 agonist
CN(C)CCCn1c(N)c(S(=O)(=O)c2ccccc2)c2nc3ccccc3nc21,-4,?,-4,-7,3
Cc1ccc(OCCN2CCN(C(=O)CCC(=O)Nc3nnc(C(C)C)s3)CC2)cc1,-2,-20,33*,-17,7
COc1ccc(CN2CCC(CO)(Cc3cccc(C(F)(F)F)c3)CC2)cc1Cn1cccn1,-6,13,-14,-21,34*
O=C(NCC(c1ccco1)N1CCCC1)c1ccc(Cl)cc1 (stereo unspecified),0,-67*,-2,4,2
CC1Cn2c(C(=O)NCc3ccccc3Cl)cc3cccc(c32)S1 (stereo unspecified),2,·,9,-3,2
CCN(CC)c1ccc(/C=C/C(=O)C2C(=O)C=C(C)OC2=O)cc1 (stereo unspecified),-4,-15,-7,-79*,246*
Cc1ccc(CNC(=O)c2ccc(N3CCC4(CC3)CC(c3ccccc3)=NO4)c(N)c2)cc1,-6,36,34*,-12,3
CN(C)c1ccc(C(CNC(=O)c2ccc(C(C)(C)C)cc2)N2CCOCC2)cc1 (stereo unspecified),0,·,-5,14,0
CCc1nnc(NC(=O)c2ccc3c(c2)C(=O)N(C(C)(C)C)C3=O)s1,-2,-24,38*,-6,1
COc1ccc(C(CCNCc2ccccc2)c2ccc(F)cc2)cc1 (stereo unspecified),-4,-15,-9,4,29
Clc1ccc(SCc2csc(N3CCOCC3)n2)cc1,-3,-18,3,-11,0
O=C(NCCO)C(=O)c1c(-c2ccccc2)cc2ccccn12,-3,1,-3,-31*,0
O=C(O)CNC(=O)CNC(=O)CNC(=O)CSC(=O)c1ccccc1,·,·,-3,·,·
CCOc1ccc(-n2c(SCC(N)=O)nc3sc4c(c3c2=O)CCN(C)C4)cc1,2,-12,-29,-1,1
COc1ccccc1NC(=O)CSc1ncc2c(n1)-c1cc(Cl)ccc1N(Cc1ccccc1)S2(=O)=O,-7,·,-3,-33*,7
Cc1ccc(C)c(N2CCN(C(=O)CSCc3ccccc3Cl)CC2)c1,-1,·,4,-2,4
Cc1cccc(CNC(=O)CCCN2C(=O)c3cccnc3Oc3ccccc32)c1,-1,·,-1,11,0
NC(=O)c1ccc(N=C2C(=O)Nc3ccc([N+](=O)[O-])cc32)cc1,-3,-62*,-3,-7,2
O=C(c1ccccc1Br)N1CCN(c2ccccn2)CC1,-4,-11,33*,-3,6
COc1ccc(-c2nnc(SCC(=O)Nc3cc(F)ccc3C)o2)cc1,·,9,6,-39*,12
c1ccc(N2CCN(Cc3nnc(-c4ccc5c(c4)OCO5)o3)CC2)cc1,1,·,37*,-16,5
Cc1ncc(CO)c2c1Oc1nc(-c3ccc(F)cc3)nc(SCC(=O)N3CCCCC3)c1C2,-6,·,9,4,3
COc1ccc(S(=O)(=O)N(CC(=O)Nc2cc(Cl)ccc2C)Cc2ccccc2)cc1OC,-1,·,-13,10,30
COc1cc(C(=O)Nc2ccc(S(=O)(=O)Nc3cc(C)on3)cc2)cc(OC)c1OC,-2,?,-1,-79*,0
Cn1c(C(=O)NCc2ccccc2Cl)cc2sc(Cl)cc21,-8,·,-3,-29,3
SMILES,D1 PAM,DRD3 antagonist,D3 ag,D1 antag,D1 agonist
COC(=O)c1sccc1S(=O)(=O)N(CC(=O)NCc1ccccc1)c1ccc(C)c(C)c1,-6,·,0,-6,1
Brc1ccc(C2=CC(c3cccs3)n3ncnc3N2)cc1 (stereo unspecified),1,?,-1,8,60*
O=C(COC(=O)Cc1c(F)cccc1Cl)NCCC1=CCCCC1,-11,-2,1,6,20
COc1ccc([N+](=O)[O-])cc1NC(=S)NC(NC(=O)Cc1ccc(OC)c(OC)c1)C(Cl)(Cl)Cl (stereo unspecified),-2,-93*,-12,-1,0
CC(=O)N=Cc1c(C)c(C#N)c(=O)n(C)c1O,-9,12,1,-57*,10
CNC(=O)C1Cc2c(-c3ccc(Cl)cc3)ccnc2O1 (stereo unspecified),·,-57*,-6,·,·
Cc1oc(-c2ccccc2)nc1CSc1nnc(C)n2c1cc1sccc12,0,·,-14,3,0
CC(/C=C/C=C(\C)C(=O)O[C@@H]1O[C@H](CO[C@@H]2O[C@H](CO)[C@@H](O)[C@H](O)[C@H]2O)[C@@H](O)[C@H](O)[C@H]1O)=C\C=C\C=C(C)\C=C\C=C(/C)C(=O)O[C@@H]1O[C@H](CO[C@@H]2O[C@H](CO)[C@@H](O)[C@H](O)[C@H]2O)[C@@H](O)[C@H](O)[C@H]1O,·,·,12,·,·
COc1cccc(CNC(=O)c2cc3c(=O)oc4ccc(C)cc4c3s2)c1,-3,·,3,2,1
CCn1c(=O)c2sccc2n2c(CCC(=O)Nc3ccc(C(C)C)cc3)nnc12,-1,·,2,-16,-1
Cc1c(C)n(Cc2ccc(Cl)cc2)c2ccc(C(=O)NCCN3CCOCC3)cc12,-12,-24,-2,-38*,5
COc1ccc(N(Cc2cccs2)C(=O)c2ccc(OCC(C)C)cc2)cc1,3,·,-19,3,34*
COCC(=O)N1CCN(c2cccc(C(F)(F)F)c2)CC1,-4,-8,-11,-3,1
Cc1cn2c(=O)cc(COC(=O)c3cccc(NC(=O)COc4ccccc4Cl)c3)nc2s1,0,·,1,10,2
CN(C)Cc1c(O)ccc2cc(-c3nc4ccccc4n3C)c(=O)oc12,-3,33,1,3,22
COc1ccc(OCCN2CCC(C(=O)NC(c3ccc(C)cc3)c3ccccn3)CC2)cc1 (stereo unspecified),·,-74*,-18,·,·
Cc1cc(C)c(NC(=O)COC(=O)c2cccc3c2C(=O)c2ccccc2C3=O)c(C)c1,1,35,32*,10,-2
CN1CC[C@]2(CCN3CCc4c(oc5ccccc45)[C@@H]3C2)N(C)C1=O,-5,-58*,-43,-10,-1
Cc1nn2c(=O)cc(COC(=O)c3ccc(NC(=O)c4cccs4)cc3)nc2s1,0,·,4,11,2
Cc1cccc(N(CC(=O)NCCSCc2ccccc2)S(C)(=O)=O)c1C,-4,13,2,8,0
COc1ccc(C(=O)Cn2c(=O)n3nc(CCn4nc(C)cc4C)nc3c3cc(OC)c(OC)cc32)cc1,-4,·,-6,-13,0
CN1CCC(N(C)S(=O)(=O)c2ccc(NC(=O)COc3ccc(Cl)cc3)cc2)CC1,-3,-17,-15,-18,48*
Cc1ccc2nc(N(CCN(C)C)C(=O)c3ccc4ccccc4c3)sc2c1,-16,-9,-13,-15,2
CCOc1ccc(N(CCCCO)C(=S)NC(=O)c2ccc(C)c(Br)c2)cc1,0,-24,35*,-14,-1
